Values joined by “and” are separate entries in the source; they are usually repeats but may differ in a detail not shown here. Identical values can stand only once. Records with an inconclusive call do not appear. Active and inactive are the calls of the source. Unless noted, calls follow the shape of the full dose curve.

Test [1] is described as follows: Inducers of the Endoplasmic Reticulum Stress Response (ERSR) in human glioma: Validation (AID 504836; active = well fitted curve in the direction sought with a large enough effect; an effect the other way counts as inactive or inconclusive; also: 0% is about no effect). The essentials:
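Stably transfected U87-MG human glioma cells carrying a GRP78-based luminescent sensor were seeded at 1000 cells/well, pin-dosed with compounds and incubated 16 h. Luciferase reagent was then added, and end-point luminescence was read after 10 min at room temperature.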

Test [2] is described as follows: qHTS for Inhibitors of the Functional Ribonucleoprotein Complex (vRNP) of Lassa (LASV) Arenavirus: LASV Primary Screen - GLuc reporter signal (AID 1347082; calls by dose curve; tested in HEK293 reporter line; also: % is scaled to controls: 0 for no effect and ±100 for the full control effect; nearly all actives have a fitted effect of over 60% in size). A general note: Quantitative high-throughput screening tests each substance at several concentrations.
A short description of test [3]: qHTS for Inhibitors of the Functional Ribonucleoprotein Complex (vRNP) of Lymphocytic Choriomeningitis Arenaviruses (LCMV): Viability assay - alamar blue signal for LCMV Primary Screen (AID 1347085; calls by dose curve; tested in HEK293 reporter line; also: nearly all actives have a fitted effect of over 80% in size; also: potency is read from the fitted curve at half-maximal effect).
Test [4] addresses Nucleoprotein (Lymphocytic choriomeningitis virus (strain Armstrong)) (UniProt P09992). Description: qHTS for Inhibitors of the Functional Ribonucleoprotein Complex (vRNP) of Lymphocytic Choriomeningitis Arenaviruses (LCMV): LCMV Primary Screen - GLuc reporter signal (AID 1347086). Also: nearly all actives have a fitted effect of over 70% in size. Also: potency is read from the fitted curve at half-maximal effect. As to activity change, negative = inhibition: % is scaled to controls: 0 for no effect and ±100 for the full control effect.
Test [5] addresses Alpha-galactosidase (Coffea arabica) (UniProt Q42656). Description: Counterscreen for Glucocerebrosidase Inhibitors: qHTS Assay for Coffee Bean alpha-Galactosidase at pH 4.5 (AID 957; active = well fitted curve in the direction sought with a large enough effect; an effect the other way counts as inactive or inconclusive;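 also: plate controls were enzyme alone for no effect and no enzyme for full effect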). The essentials:
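AC50 values derive from Hill-equation modeling of concentration-response data, normalized to no-enzyme and full-activity controls. The pH 4.5 citrate assay used 2 nM coffee bean enzyme and 80 uM fluorogenic substrate for 20 min.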

The target is the same in test [6]. Kind of test: Counterscreen for Glucocerebrosidase Inhibitors: qHTS Assay for Coffee Bean alpha-Galactosidase at pH 5.9 (AID 998; active = well fitted curve in the direction sought with a large enough effect; an effect the other way counts as inactive or inconclusive;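 also: plate controls were uninhibited enzyme for no effect and no-enzyme basal signal for full effect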). Summed up: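 Green coffee bean enzyme (2 nM final) was incubated with compounds (0.7 nM–77 uM) and 4-methylumbelliferyl alpha-D-galactopyranoside (80 uM) in citrate buffer pH 5.9, 20 min at room temperature. High-pH stop; fluorescence 365/440 nm; AC50 from Hill fits.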

Test [7] is described as follows: Validation screen for inhibitors of Lassa infection (AID 463096). Also: potency is read from the fitted curve at half-maximal effect. As to activity change, negative = inhibition: % is scaled to controls: 0 for no effect and ±100 for the full control effect.
Test [8] deals with Bile acid receptor (Homo sapiens) (UniProt Q96RI1). Description: qHTS assay for small molecule agonists of farnesoid X receptor signaling (AID 588527).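 Also: 0% = vehicle basal and 100% = reference agonist.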 The following applies: HEK293T FXR-UAS-bla, beta-lactamase ratio, 16 h; activation: stronger effect = higher value. The essentials:
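FXR-UAS-bla HEK293T cells (10% dialyzed FBS) preincubated 5-7 h at 37 C, then compounds at up to 92 uM for 16 h at 37 C. CCF4 beta-lactamase read-out after 2 h RT. Normalized to chenodeoxycholic acid (100 uM) and DMSO; Hill fit gave EC50 and efficacy.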

In test [9] the target is Peroxisome proliferator-activated receptor delta (Homo sapiens) (UniProt Q03181). Description: qHTS assay for small molecule agonists of peroxisome proliferator-activated receptor delta signaling (AID 588534).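 Also: 0% = DMSO basal wells and 100% = positive control agonist at 10 µM.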 The essentials: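 Reporter cells were plated and held 5 hrs at 37 C before compounds were added. After 18 hrs at 37 C, CCF4 dye was loaded for 2 hrs at RT and fluorescence measured.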
Peroxisome proliferator-activated receptor delta (Homo sapiens), sequence (Q03181 whole entry, looked up): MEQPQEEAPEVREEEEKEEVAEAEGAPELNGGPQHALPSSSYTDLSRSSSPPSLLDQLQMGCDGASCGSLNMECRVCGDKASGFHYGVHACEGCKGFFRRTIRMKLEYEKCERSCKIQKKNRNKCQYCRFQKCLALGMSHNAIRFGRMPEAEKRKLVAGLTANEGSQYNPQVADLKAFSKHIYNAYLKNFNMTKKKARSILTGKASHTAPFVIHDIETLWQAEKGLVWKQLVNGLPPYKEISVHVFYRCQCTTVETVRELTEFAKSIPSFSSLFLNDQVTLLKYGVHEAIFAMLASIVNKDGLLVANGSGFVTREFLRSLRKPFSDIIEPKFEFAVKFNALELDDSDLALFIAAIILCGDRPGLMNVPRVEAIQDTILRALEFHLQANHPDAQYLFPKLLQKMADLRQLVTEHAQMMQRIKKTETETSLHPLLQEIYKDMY

A short description of test [10]: Cytotoxicity counterscreen for inhibitors of SARS-CoV-2 cell entry (AID 1645845). Also: nearly all actives have a fitted effect of over 50% in size. The essentials:
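Expi293F/hACE2 cells seeded overnight; cpd pin-transferred in DMSO, 1 h preincubation, + media, 48 h 37 C 5% CO2; ATPLite 1step luminescence; normalized to cells and no cells.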

A short description of test [11]: Primary qHTS to identify inhibitors of SARS-CoV-2 cell entry (AID 1645846). Also: nearly all actives have a fitted effect of over 45% in size. Also: potency is read from the fitted curve at half-maximal effect. The conditions noted are these: activity change, negative = inhibition: at 57.1 µM (top of the series) unless noted. The essentials:
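HEK293 cells stably expressing human ACE2, pre-treated 1 h with compound, then infected with MLV particles pseudotyped with Wuhan-Hu-1 spike (C-terminal 19-aa truncation). Luciferase luminescence after 48 h at 37 °C, normalised to spike PP and bald PP.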

The nature of test [12]: Confirmatory qHTS for VERO E6 Cytotoxicity Assay: Counterscreen for SARS-CoV-2 CPE Assay (AID 1508605). Also: potency is read from the fitted curve at half-maximal effect; nearly all actives have a fitted effect of over 60% in size.
Test [13] is described as follows: qHTS Assay for Lipid Storage Modulators (AID 1519). The following applies: Drosophila S3 cells, BODIPY lipid droplet/cell ratio, laser cytometry, cells loaded with oleic acid. The essentials:
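Cells seeded at 5,000 per well were treated with compounds over a concentration series and loaded with oleic acid (400 uM, as added). Lipid droplet fluorescence (488 nm excitation, 500-530 nm channel) was read by laser-scanning cytometry and normalized to 20 uM Triacsin C.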

The nature of test [14]: VSVG counterscreen qHTS to identify inhibitors of SARS-CoV-2 cell entry (AID 1645847). Also: potency is read from the fitted curve at half-maximal effect; nearly all actives have a fitted effect of over 65% in size. The essentials: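 HEK293-ACE2 cells (Expi293F, human ACE2) pretreated 1 h with compound, then infected with MLV-based VSV-G pseudotyped particles for 48 h at 37 C; luciferase luminescence normalized to VSV-G PP and bald PP wells.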
A short description of test [15]: qHTS profiling of the MIPE4 collection as inhibitors of Plasmodium falciparum (3D7) proliferation (AID 743344; call rule not given here;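 also: scaled between DMSO vehicle wells and 0.29 µM artemisinin as full inhibition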). The following applies: P. falciparum 3D7 in erythrocytes, SYBR Green DNA fluorescence, 72 h; at 28.5 µM (top of the series) unless noted. Summed up: (§1)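 Erythrocytes infected with P. falciparum (0.3% parasitemia, 2.5% hematocrit) incubated with compounds 72 h at 37 C, 5% CO2. Lysis with saponin/Triton buffer containing SYBR Green I, overnight at room temperature in the dark; DNA fluorescence (485/535 nm) normalised to 0.29 uM artemisinin and DMSO.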

Test [16] can be described thus: qHTS profiling of the MIPE4 collection as inhibitors of Plasmodium falciparum (DD2) proliferation (AID 743345; call rule not given here). The conditions noted are these: P. falciparum Dd2 in erythrocytes, SYBR Green DNA, 72 h; at 28.5 µM (top of the series) unless noted. The essentials: as §1
A short description of test [17]: qHTS profiling of the MIPE4 collection as inhibitors of Plasmodium falciparum (DD2) proliferation (Rep 2) (AID 743346; call rule not given here). The following applies: P. falciparum Dd2 in erythrocytes, SYBR Green DNA, 72 h; at 28.5 µM (top of the series) unless noted. The essentials: as §1
Test [18] can be described thus: Primary qHTS for inhibitors of SARS-S pseudo-typed particle cell entry (AID 1479145). Also: potency is read from the fitted curve at half-maximal effect; nearly all actives have a fitted effect of over 45% in size.
Test [19] is described as follows: Primary qHTS for Huh7 cytotoxicity: counterscreen for inhibitors of MERS-S pseudotyped particle cell entry (AID 1479147). Also: % is scaled to controls: 0 for no effect and ±100 for the full control effect. The conditions noted are these: outcome: dose series up to 57.1 µM unless noted.
A short description of test [20]: Primary qHTS for Vero E6 cytotoxicity: counterscreen for inhibitors of SARS-S pseudo-typed particle cell entry (AID 1479150). Also: % is scaled to controls: 0 for no effect and ±100 for the full control effect. The conditions noted are these: outcome: dose series up to 57.1 µM unless noted.

Alpha-galactosidase (Coffea arabica), sequence (Q42656 whole entry, looked up): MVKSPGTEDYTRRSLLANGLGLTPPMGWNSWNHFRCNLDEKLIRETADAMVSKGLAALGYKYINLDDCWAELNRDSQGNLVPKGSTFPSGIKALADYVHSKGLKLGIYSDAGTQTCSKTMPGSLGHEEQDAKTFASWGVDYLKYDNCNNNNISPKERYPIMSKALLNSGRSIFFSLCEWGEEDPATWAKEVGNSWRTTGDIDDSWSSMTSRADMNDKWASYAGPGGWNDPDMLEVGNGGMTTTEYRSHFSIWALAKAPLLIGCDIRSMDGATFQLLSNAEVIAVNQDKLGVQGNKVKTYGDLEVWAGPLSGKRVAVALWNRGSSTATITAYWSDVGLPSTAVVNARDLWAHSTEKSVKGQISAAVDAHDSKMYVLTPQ
Nucleoprotein (Lymphocytic choriomeningitis virus (strain Armstrong)), sequence (P09992 whole entry, looked up): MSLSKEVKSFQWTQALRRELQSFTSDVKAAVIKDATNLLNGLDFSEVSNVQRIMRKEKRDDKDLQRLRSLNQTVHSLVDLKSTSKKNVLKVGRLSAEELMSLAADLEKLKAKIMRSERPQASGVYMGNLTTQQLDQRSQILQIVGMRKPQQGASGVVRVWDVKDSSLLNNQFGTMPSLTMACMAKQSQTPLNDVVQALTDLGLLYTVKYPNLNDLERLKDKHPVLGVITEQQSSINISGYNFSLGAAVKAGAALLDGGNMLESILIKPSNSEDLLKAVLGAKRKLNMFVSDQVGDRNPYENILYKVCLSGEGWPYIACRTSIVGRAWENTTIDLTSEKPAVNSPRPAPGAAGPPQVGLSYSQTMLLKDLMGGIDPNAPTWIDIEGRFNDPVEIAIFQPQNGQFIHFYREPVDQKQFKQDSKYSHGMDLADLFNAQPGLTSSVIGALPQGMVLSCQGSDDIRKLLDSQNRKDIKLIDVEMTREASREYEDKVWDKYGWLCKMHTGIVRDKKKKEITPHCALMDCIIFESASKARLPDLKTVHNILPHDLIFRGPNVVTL
Bile acid receptor (Homo sapiens), sequence (Q96RI1 whole entry, looked up): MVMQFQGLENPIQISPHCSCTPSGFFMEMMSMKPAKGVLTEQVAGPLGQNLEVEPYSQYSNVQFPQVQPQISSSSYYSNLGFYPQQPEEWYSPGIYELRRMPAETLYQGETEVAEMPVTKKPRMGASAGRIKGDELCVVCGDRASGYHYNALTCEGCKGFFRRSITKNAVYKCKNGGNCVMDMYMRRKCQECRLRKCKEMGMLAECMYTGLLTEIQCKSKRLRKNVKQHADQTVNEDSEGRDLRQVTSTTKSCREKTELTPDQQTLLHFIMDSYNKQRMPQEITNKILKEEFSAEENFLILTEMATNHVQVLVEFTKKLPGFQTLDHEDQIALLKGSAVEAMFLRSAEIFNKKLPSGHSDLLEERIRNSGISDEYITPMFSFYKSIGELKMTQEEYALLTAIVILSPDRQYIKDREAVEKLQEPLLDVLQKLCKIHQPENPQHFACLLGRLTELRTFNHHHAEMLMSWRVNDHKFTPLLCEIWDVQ

For `Nc1nc(Cl)nc2c1ncn2[C@@H]1O[C@H](COP(=O)(O)OP(=O)(O)OP(=O)(O)O)[C@@H](O)[C@H]1O`, in [1], the compound was classed as inactive. Besides, the Potency entry in [2], in [3] and in test [4] was “inactive” in each case.
Turning to `O=c1c(-c2ccc(O)cc2)coc2cc(O)ccc12`, the result in test [5], in test [6] and in test [1] was inactive. For the same compound, the Potency result in test [7], in [9], in [2], in [3], in [4] and in test [10] was “inactive” each time. The Potency result in test [11] was “inactive”. For the same compound, the activation in test [8] was 2% (inactive) and 3.27% (inactive).
In the case of `CN1CCCN(C(=O)c2cccc(-c3ccc(C=C4C(=O)Nc5ccc(Cl)cc54)o3)c2)CC1`, the Potency result in test [2] and in test [4] was “inactive” throughout.
In the case of `Nc1ncnc2c1c(-c1cccc(OCc3ccccc3)c1)cn2C1CC(CN2CCCC2)C1` (configuration not stated), the Potency result in [2] is “inactive”. Further, the results for the Potency in test [3], in test [12] and in test [11] were 27.3 µM (active), 12.6 µM (active) and 14.1 µM (active), respectively.
`O=C1OC(=O)C2C3CCC(O3)C12` (configuration not stated): the activity change, negative = inhibition in test [13] (at 57.5 µM (top of the series)) was 0.66% (inactive) and -7.44% (inactive). Moreover, the max response is -1.46% and -29.7% in test [13] (measured here: cell count channel max response); 1.23% and -36.1% in test [13] (measured here: lipid channel max response). For the same compound, the Potency result in test [7] and in test [2] was “inactive” each time. Besides, the call in test [1] was inactive. Further, the Potency in test [3] is 12.6 µM (active).
In the case of `Nc1nc(NCCNc2ncc(-n3ccnc3)c(-c3ccc(Cl)cc3Cl)n2)ccc1[N+](=O)[O-]`, the Potency entry in test [2] and in test [10] was “inactive” each time. Moreover, the Potency in [3] was 15.3 µM (active).
As to `CC(N)(Cc1ccc(O)c(O)c1)C(=O)O` (configuration not stated), the Potency entry in test [7], in test [2], in test [3] and in [4] was “inactive” in each case. The call in test [1] was inactive.
Regarding `COc1cc(OC)c2c(c1Cl)O[C@@]1(C2=O)[C@H](C)CC(=O)C[C@@H]1OC`, the Potency result in test [2] and in test [4] was “inactive” in each case.
`COc1cc(OC)c(NC(=O)Nc2cc(C)on2)cc1Cl`: the Potency result in [2], in [3], in test [4] and in [10] was “inactive” in each case. Further, in test [11], the activity change, negative = inhibition is -15.8%.
Take `C[C@H](NC(=O)c1sccc1OCc1ccc(Cl)cc1)c1ccccc1`: the Potency result in test [2], in test [3] and in test [10] was “inactive” each time.
Turning to `COc1ccc(-c2cc(=O)c3c(O)c(OC)c(OC)cc3o2)cc1O`, the Potency result in test [2] and in test [4] was “inactive” in each case.
In the case of `CC(C)NC[C@@H](O)c1ccc(O)c(O)c1`, the outcome in [1] was inactive. In addition, the Potency entry in test [2], in test [3] and in test [4] was “inactive” throughout.
For `CCn1c(C(=O)N(C2CC2)C2CC2)cc2c3c(ncn3C)c(Nc3cc(C)n(C)n3)nc21`, the Potency result in [2], in test [3], in [4] and in [10] was “inactive” in each case. The activity change, negative = inhibition in test [11] is -14.3%.
In the case of `CCCC(=O)NCCc1c2n(c3ccc(OC)cc13)CCCc1ccccc1-2`, the outcome in test [5], in [6] and in test [1] was inactive. Besides, the Potency entry in test [7], in [2] and in test [3] was “inactive” throughout.
In the case of `COc1cc(C=CC(=O)O)ccc1O`, the Potency result in test [2] and in test [4] was “inactive” each time.
For the compound `O=C1NCc2c1c1c3ccccc3[nH]c1c1[nH]c3ccccc3c21`, the Potency entry in test [2] and in test [4] was “inactive” in each case.
Regarding `COc1cc2c(c(OC)c1OC)-c1ccc(OC)c(=O)cc1C(N)CC2` (configuration not stated), the Potency result in [2] was “inactive”. The Potency in test [4] was 0.178 µM (active).
`O=C(O)C1(Cc2cccc(Nc3nccs3)n2)CCC(Oc2cccc(Cl)c2F)CC1` (configuration not stated): the Potency entry in test [2], in test [3], in test [4] and in [10] was “inactive” throughout. The Potency in [14] is 12.1 µM (active).
Turning to `Cc1ccc(S(=O)(=O)N[C@@H](Cc2ccccc2)C(=O)CCl)cc1`, the compound was classed as inactive in test [5], in test [6] and in test [1]. Also, the Potency in test [7] is 7.08 µM (active). In addition, the Potency result in [2], in test [3], in test [4] and in [10] was “inactive” in each case.
Turning to `CCCCCC(O)c1cccc(OCc2ccc3ccccc3n2)c1` (configuration not stated), the Potency result in test [7], in test [2], in test [3] and in [4] was “inactive” in each case.
In the case of `O=C(O)Cc1ccc(O)c(O)c1`, the outcome in [5], in test [6] and in test [1] was inactive. Also, the Potency entry in [2], in [3] and in [4] was “inactive” in each case.
For `O=C(Nc1ccccc1)c1cc([N+](=O)[O-])ccc1Cl`, the compound was classed as inactive in test [5], in test [6] and in test [1]. For the same compound, the activation in [8] was -1.48% (inactive). Further, the Potency entry in test [9], in [2] and in test [3] was “inactive” in each case.
In turn, `CC(N[C@H]1CCCC[C@H]1NC(=O)c1ccc(Cl)cc1)c1cccc2ccccc12` (some centres not stated) displayed a parasite growth, % of DMSO control in test [15] of 31.1%. The parasite growth remaining, % of DMSO control (lower = more inhibition) in test [16] was 79.2%. The compound further displayed a parasite growth, % of control (lower = inhibition) in test [17] of 64%. In addition, the Potency entry in [2] was “inactive”. Moreover, the Potency is 3.43 µM (active) in test [3], 4.85 µM (active) in [4] and 28.2 µM (active) in test [11].
As for `O=c1[nH]c(=O)n([C@H]2C[C@@H](O)[C@@H](CO)O2)cc1C(F)(F)F`, the Potency entry in test [2] and in test [4] was “inactive” each time.
In the case of `COc1cc2nccc(Oc3ccc(NC(=O)NC4CC4)c(Cl)c3)c2cc1C(N)=O`, the Potency result in [2] and in [10] was “inactive” throughout. The Potency is 19.3 µM (active) in [3], 3.55 µM (active) in test [18] and 19.2 µM (active) in test [14]. Also, the result in test [19] and in [20] was inactive.
As to `CC1(C)Oc2cc3oc(-c4cc(O)cc(O)c4)cc3cc2CC1O` (configuration not stated), the Potency entry in test [2] and in [4] was “inactive” each time.

(Values after PubChem BioAssay (NCATS).)
